“And” between values parts separate entries of the source, which are not always exact repeats. Identical values can stand only once. Whole data set: some 1,700 compounds, median “fraction of GFP-LC3-positive cells (≥5 vesicles/cell)” near 0.43, cut for the highest 2% near 0.81. What follows is part of a selection rich in the highest values, with near analogues and random picks from the rest.

The assay has as its system CbCln3 Δex7/8/Δex7/8 GFP-LC3 cerebellar neuronal cells. The experiment in a line: fraction of GFP-LC3-positive cells (≥5 vesicles/cell); higher = more autophagosome accumulation. In outline: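 Compound (~50 nL in DMSO) was pin-transferred in duplicate onto wild-type or mutant CbCln3 cerebellar cells stably expressing GFP-LC3, seeded at 2 × 10^3/well in 384-well plates, for 24 h at 33 °C. After fixation in 3.2% PFA, three fields per well were imaged at 10×. The value reported is the duplicate average of the fraction of cells meeting a vesicle-count threshold, with CellProfiler counting GFP-LC3 vesicles per cell and out-of-focus images excluded. Cells met the threshold at 5 or more vesicles.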
In the case of `CC(=O)N[C@@H](CC(C)C)C(=O)O` [N-Acetyl-L-leucine], the “fraction of GFP-LC3-positive cells” value worked out at 0.38.
The same measure for `COc1ccc2c(c1)c(CC(=O)OCC(=O)O)c(C)n2C(=O)c1ccc(Cl)cc1` [Acemetacin]: 0.361; for `CNc1ncnc2c1ncn2[C@@H]1O[C@H](CO)[C@@H](O)[C@H]1O` [N6-methyladenosine]: 0.417; for `COc1ccc(CC(N)C(=O)N[C@H]2[C@@H](O)[C@H](n3cnc4c(N(C)C)ncnc43)O[C@@H]2CO)cc1` (some centres not stated) [puromycin]: 0.782.
As for `COc1ccc(C[C@H](N)C(=O)N[C@H]2[C@@H](O)[C@H](n3cnc4c(N(C)C)ncnc43)O[C@@H]2CO)cc1.Cl.Cl` [Puromycin dihydrochloride], the figure is 0.937; as for `CCN(CC)Cc1cc(Nc2ccnc3cc(Cl)ccc23)ccc1O.Cl.Cl.O.O` [Amodiaquin dihydrochloride dihydrate], 0.513; as for `CCN(CC)CCCC(C)Nc1c2ccc(Cl)cc2nc2ccc(OC)cc12.Cl.Cl.O.O` (configuration not stated) [Quinacrine dihydrochloride dihydrate], 0.866.
As for `CCN(CC)CCCC(C)Nc1ccnc2cc(Cl)ccc12.O=P(O)(O)O.O=P(O)(O)O` (configuration not stated) [Chloroquine diphosphate], the figure is 0.518.
Turning to `NC1CONC1=O` (stereo in doubt) [(S)-(-)-Cycloserine], the “fraction of GFP-LC3-positive cells” value amounted to 0.414.
Regarding `CNC(C)CCC=C(C)C.CNC(C)CCC=C(C)C.O=C(O)C(O)C(O)C(O)C(O)C(=O)O` (configuration not stated) [Isometheptene mucate], the “fraction of GFP-LC3-positive cells” value came to 0.479.
As for `Cc1c(N(C)C)c(=O)n(-c2ccccc2)n1C` [Amidopyrine], the figure is 0.504; as for `COc1ccc2cc1Oc1ccc(cc1)C[C@H]1c3cc(c(OC)cc3CCN1C)Oc1c(OC)c(OC)cc3c1[C@H](C2)N(C)CC3`, 0.746.
The same measure for `COc1cc2c3cc1Oc1c(OC)c(OC)cc4c1[C@@H](Cc1ccc(OC(=O)c5ccc([N+](=O)[O-])cc5)c(c1)Oc1ccc(cc1)C[C@@H]3N(C)CC2)N(C)CC4` [E6 berbamine]: 0.834; for `COc1ccc2cc1Oc1ccc(cc1)C[C@H]1c3cc(c(OC)cc3CCN1C)Oc1c(OC)c(OC)cc3c1[C@H](C2)N(C)CC3` [Tetrandrine]: 0.679.
As for `CNCCc1ccccn1.CS(=O)(=O)O.CS(=O)(=O)O` [Betahistine mesylate], the figure is 0.488; as for `CN(C)CCN(Cc1ccc(Cl)cc1)c1ccccn1.Cl` [Chloropyramine hydrochloride], 0.566.
As to `c1ccc(CN(CCN(Cc2ccccn2)Cc2ccccn2)Cc2ccccn2)nc1`, the “fraction of GFP-LC3-positive cells” value was determined as 0.952.
As for `CCc1cccc2c3c([nH]c12)C(CC)(CC(=O)O)OCC3` (configuration not stated) [Etodolac], the figure is 0.495.
The same measure for `CCc1cc(Cl)c(OC)c(C(=O)NC[C@@H]2CCCN2CC)c1O.Cl` [S(-)Eticlopride hydrochloride]: 0.341.
The same measure for `C[C@]1(Cn2ccnn2)[C@H](C(=O)O)N2C(=O)C[C@H]2S1(=O)=O` [Tazobactam]: 0.531; for `CCCCCCCCCCCCCCC[C@@H](O)[C@@H](N)CO` [Dihydrosphingosine]: 0.348; for `CCCCCCCCCCCCCCC[C@@H](O)[C@@H](N)CO`: 0.515.
Consider `C[C@]12C=CC(=O)C=C1CC[C@@H]1[C@@H]2C(=O)C[C@@]2(C)[C@H]1CC[C@]2(O)C(=O)CO` [Prednisone], for which the “fraction of GFP-LC3-positive cells” value is 0.49.
As for `CCCC[C@@H](C)/C=C(C)/C=C(\C)C(=O)NC1=C[C@@](O)(/C=C/C=C/C=C/C(=O)NC2=C(O)CCC2=O)[C@@H]2O[C@@H]2C1=O` [manumycin A], the figure is 0.917; as for `CC(C)NC[C@H](O)COc1cccc2ccccc12.Cl` [(S)-propranolol hydrochloride], 0.275; as for `COC(=O)[C@H]1[C@H]2C[C@@H]3c4[nH]c5cc(OC)ccc5c4CCN3C[C@H]2C[C@@H](OC(=O)/C=C/c2cc(OC)c(OC)c(OC)c2)[C@@H]1OC` [Rescinnamin], 0.292.
The same measure for `COc1cc(/C=C/C(=O)N2CCC=CC2=O)cc(OC)c1OC` [Piperlongumine]: 0.901.
The same measure for `COc1cc(C(=O)OCCCN2CCCN(CCCOC(=O)c3cc(OC)c(OC)c(OC)c3)CC2)cc(OC)c1OC.Cl.Cl` [Dilazep dihydrochloride]: 0.699; for `CN(C)CCC(c1ccccc1)c1ccccn1.O=C(O)/C=C\C(=O)O` (configuration not stated) [Pheniramine maleate]: 0.47.
For the compound `COc1cc(-c2ccc(=O)[nH]n2)ccc1OC(F)F` [zardaverine], the “fraction of GFP-LC3-positive cells” value is 0.33.
The same measure for `CCCCCCCC/C=C/CCCCCCCCCC(=O)O` [11(E)-Eicosenoic acid]: 0.25; for `CCCCCCCC/C=C/CCCCCCCCCC(=O)O` [5561-99-9 11(Z)-Eicosenoic acid]: 0.401; for `Cl.Cl.OCCN1CCN(CC/C=C2/c3ccccc3Sc3ccc(C(F)(F)F)cc32)CC1` [Flupentixol dihydrochloride cis-(Z)]: 0.291.
The same measure for `CCCCC/C=C\C[C@@H](O)/C=C/C=C\CCC(=O)O` [Tetranor-12(R)-HETE]: 0.513; for `CC(C)NCC(O)COc1cccc2ccccc12.Cl` (stereo in doubt) [(R)-Propranolol hydrochloride]: 0.486.
For the compound `C[C@@H]1C/C=C/C=C/C=C/C=C/[C@H](O[C@@H]2O[C@H](C)[C@@H](O)[C@H](N)[C@@H]2O)C[C@@H]2O[C@](O)(C[C@@H](O)C[C@H]3OC3/C=C/C(=O)O1)C[C@H](O)[C@H]2C(=O)O` (some centres not stated) [Natamycin], the “fraction of GFP-LC3-positive cells” value was 0.298.
The same measure for `NS(=O)(=O)c1cc(C(=O)O)c(NCc2ccco2)cc1Cl` [Furosemide]: 0.511; for `CCC(C)[C@H](NS(=O)(=O)c1cccc2ccccc12)C(=O)N[C@H](C=O)Cc1c[nH]c2ccccc12` (some centres not stated): 0.69 and 0.692.
As for `CCN[C@H]1C[C@H](C)S(=O)(=O)c2sc(S(N)(=O)=O)cc21.Cl` [Dorzolamide hydrochloride], the figure is 0.432; as for `C=C1c2c(Cl)ccc(O)c2C(=O)C2=C(O)[C@]3(O)C(=O)C(C(N)=O)=C(O)[C@@H](N(C)C)[C@@H]3[C@@H](O)C12.O=C(O)c1cc(S(=O)(=O)O)ccc1O` (some centres not stated) [Meclocycline sulfosalicylate], 0.345.
The same measure for `CCc1cc(C(N)=S)ccn1` [Ethionamide]: 0.393; for `O=C(CCNNC(=O)c1ccncc1)NCc1ccccc1` [Nialamide]: 0.406.

The record behind these values is the supplement of paper PMC6953052.
